Source: PubChem BioAssay AID1159580 (chemical genetic matrix, 2015)
“And” between values parts separate entries of the source, which are not always exact repeats. Equal entries are not always repeated. In all, about 5,500 compounds went through this assay and about 2,000 (36%) were called active. Roughly 18% stayed inconclusive and do not appear here. Cut-off read from the data, not from the text of the source: active = normalized growth mostly below about 0.91 (no sharp cut-off); inconclusive = no clear call, values can overlap the other calls; inactive = mostly above about 0.92. The list shows a part of the results.

Test: chemical genetic growth profiling, strain panel (AID 1159580);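 note: tested at 20 µM; growth read once vehicle control cultures reached saturation at 30 °C; 1 = growth at the plate median or of vehicle wells; lower values mean less growth of the strain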
Details: S. cerevisiae deletion strains, growth OD

Measured: normalized growth

C#C[C@]1(O)CCC2C3CCC4=CC(=O)CC[C@@H]4C3CC[C@@]21C (some centres undefined)
inactive: locus YAL021C, strain ccr4, active compounds read low 0.973 | locus YAL026C, strain drs2, active compounds read low 0.967 | locus YAL030W, strain snc1, active compounds read low 0.987 | locus YBL061C, strain skt5, active compounds read low 0.989 | locus YBR009C, strain hhf1, active compounds read low 0.985 | locus YBR021W, strain FUR4, active compounds read low 0.978 | locus YBR023C, strain chs3, active compounds read low 0.987 | locus YBR171W, strain sec66, active compounds read low 0.969 | locus YBR229C, strain ROT2, active compounds read low 0.997 | locus YBR231C, strain swc5, active compounds read low 1 | locus YBR279W, strain paf1, active compounds read low 0.994 | locus YCL011C, strain gbp2, active compounds read low 0.984 | locus YCL016C, strain dcc1, active compounds read low 1 | locus YCL029C, strain bik1, active compounds read low 0.984 | locus YCL061C, strain MRC1, active compounds read low 0.977 | locus YCL069W, strain vba3, active compounds read low 0.968 | locus YCR088W, strain abp1, active compounds read low 0.982 | locus YDL005C, strain med2, active compounds read low 0.962 | locus YDL035C, strain GPR1, active compounds read low 0.98 | locus YDL040C, strain nat1, active compounds read low 0.984 | locus YDL074C, strain BRE1, active compounds read low 0.988 | locus YDL101C, strain DUN1, active compounds read low 0.995 | locus YDL134C, strain PPH21, active compounds read low 0.975 | locus YDL185W, strain tfp1, active compounds read low 0.98 | locus YDL192W, strain arf1, active compounds read low 0.978 | locus YDR001C, strain nth1, active compounds read low 0.981 | locus YDR069C, strain doa4, active compounds read low 0.972 | locus YDR101C, strain arx1, active compounds read low 0.97 | locus YDR137W, strain rgp1, active compounds read low 0.892 | locus YDR150W, strain NUM1, active compounds read low 1.01 | locus YDR159W, strain sac3, active compounds read low 0.981 | locus YDR162C, strain NBP2, active compounds read low 0.932 | locus YDR195W, strain ref2 1.01 | locus YDR297W, strain sur2, active compounds read low 0.993 | locus YDR318W, strain mcm21, active compounds read low 0.974 | locus YDR334W, strain swr1, active compounds read low 0.977 | locus YDR335W, strain msn5, active compounds read low 0.98 | locus YDR388W, active compounds read low 0.975 | locus YDR392W, strain spt3, active compounds read low 0.801 | locus YDR502C, strain sam2, active compounds read low 0.957 | locus YEL003W, strain gim4, active compounds read low 0.97 | locus YEL037C, strain rad23, active compounds read low 0.966 | locus YEL061C, strain CIN8 (second series), active compounds read low 0.967 | locus YEL061C, strain CIN8, active compounds read low 0.995 | locus YER015W, strain faa2, active compounds read low 0.974 | locus YER016W, strain bim1, active compounds read low 0.98 | locus YER110C, active compounds read low 0.982 | locus YER111C, strain swi4, active compounds read low 0.988 | locus YER155C, strain BEM2 (second series), active compounds read low 0.981 | locus YER155C, strain BEM2, active compounds read low 0.999 | locus YER167W, strain BCK2, active compounds read low 0.991 | locus YFR010W, strain ubp6, active compounds read low 0.979 | locus YGL078C, strain dbp3, active compounds read low 0.979 | locus YGL086W, strain mad1, active compounds read low 0.991 | locus YGL167C, strain pmr1, active compounds read low 0.972 | locus YGL173C, strain kem1, active compounds read low 0.969 | locus YGL227W, strain vid30, active compounds read low 0.984 | locus YGL240W, strain doc1, active compounds read low 0.988 | locus YGL248W, strain PDE1, active compounds read low 0.998 | locus YGL253W, strain hxk2, active compounds read low 0.982 | locus YGR135W, strain pre9, active compounds read low 0.986 | locus YGR229C, strain SMI1, active compounds read low 0.948 | locus YGR252W, strain gcn5, active compounds read low 0.978 | locus YHR013C, strain ard1, active compounds read low 0.993 | locus YHR027C, strain rpn1, active compounds read low 0.981 | locus YHR030C, strain SLT2, active compounds read low 1 and 0.925 | locus YHR079C, strain IRE1 (second series), active compounds read low 0.983 | locus YHR079C, strain IRE1, active compounds read low 0.95 | locus YHR094C, strain hxt1, active compounds read low 0.981 | locus YHR129C, strain ARP1, active compounds read low 1.01 | locus YHR142W, strain chs7, active compounds read low 0.952 | locus YHR200W, strain rpn10, active compounds read low 0.986 | locus YIL066C, strain RNR3, active compounds read low 0.99 | locus YIL073C, strain SPO22, active compounds read low 0.9 | locus YIL125W, strain kgd1, active compounds read low 0.986 | locus YIR030C, strain dcg1, active compounds read low 0.984 | locus YJL092W, strain hpr5, active compounds read low 0.976 | locus YJL095W, strain BCK1 (second series), active compounds read low 0.99 | locus YJL095W, strain BCK1, active compounds read low 0.932 and 0.954 | locus YJL115W, strain asf1, active compounds read low 0.975 | locus YJL129C, strain trk1, active compounds read low 0.919 | locus YJL134W, strain LCB3, active compounds read low 0.995 | locus YJL154C, strain vps35, active compounds read low 0.965 | locus YJL164C, strain tpk1, active compounds read low 0.976 | locus YJL166W, strain qcr8, active compounds read low 0.992 | locus YJL168C, strain set2, active compounds read low 0.984 | locus YJL187C, strain SWE1 (second series), active compounds read low 0.991 | locus YJL187C, strain SWE1, active compounds read low 0.983 | locus YJR043C, strain POL32, active compounds read low 1.01
